About 7,900 targets were measured; listed, in parts, are those with a hit and a random draw of the rest. About 0.6% of all pairs of compound and target were hits. Unmarked numbers belong to inactive results.
Compound: Nc1ccccc1NC(=O)c1ccc(CNC(=O)OCc2cccnc2)cc1 [entinostat]
Test: log2 fold change, soluble protein after heating vs DMSO (PISA); higher = thermal stabilisation; K562 cells, 10 uM, 30 min; active = over 0.2 and 3.5 SD of the protein, either way, in both replicates (recomputed)
How it was run: (§1)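 Aliquots of K562 cells (2×10^6 cells/mL) treated with 10 μM compound for 30 min were heated for 3 min over 48°C-58°C. After pooling and extraction in PBS with 0.5% NP-40 at 4°C, soluble protein from a 21,000xg, 90 min spin was quantified by TMTpro 16plex LC-MS/MS with channel sums equalised. Thermal stability is expressed against control samples, from duplicates, as a log2 fold change.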

Chain of UniProt Q9NRZ7 (Q9NRZ7 whole entry, looked up): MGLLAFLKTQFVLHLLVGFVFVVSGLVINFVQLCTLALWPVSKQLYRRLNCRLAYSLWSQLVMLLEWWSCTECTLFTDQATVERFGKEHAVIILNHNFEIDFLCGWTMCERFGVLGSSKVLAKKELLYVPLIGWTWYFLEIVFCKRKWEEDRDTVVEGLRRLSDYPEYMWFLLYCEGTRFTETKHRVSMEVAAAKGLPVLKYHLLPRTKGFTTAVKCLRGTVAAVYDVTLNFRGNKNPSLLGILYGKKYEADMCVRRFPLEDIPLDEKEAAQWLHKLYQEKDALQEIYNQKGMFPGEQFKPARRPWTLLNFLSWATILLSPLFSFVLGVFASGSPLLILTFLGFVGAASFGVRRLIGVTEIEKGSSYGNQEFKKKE
Chain of UniProt Q9H8Y5 (Q9H8Y5 whole entry, looked up): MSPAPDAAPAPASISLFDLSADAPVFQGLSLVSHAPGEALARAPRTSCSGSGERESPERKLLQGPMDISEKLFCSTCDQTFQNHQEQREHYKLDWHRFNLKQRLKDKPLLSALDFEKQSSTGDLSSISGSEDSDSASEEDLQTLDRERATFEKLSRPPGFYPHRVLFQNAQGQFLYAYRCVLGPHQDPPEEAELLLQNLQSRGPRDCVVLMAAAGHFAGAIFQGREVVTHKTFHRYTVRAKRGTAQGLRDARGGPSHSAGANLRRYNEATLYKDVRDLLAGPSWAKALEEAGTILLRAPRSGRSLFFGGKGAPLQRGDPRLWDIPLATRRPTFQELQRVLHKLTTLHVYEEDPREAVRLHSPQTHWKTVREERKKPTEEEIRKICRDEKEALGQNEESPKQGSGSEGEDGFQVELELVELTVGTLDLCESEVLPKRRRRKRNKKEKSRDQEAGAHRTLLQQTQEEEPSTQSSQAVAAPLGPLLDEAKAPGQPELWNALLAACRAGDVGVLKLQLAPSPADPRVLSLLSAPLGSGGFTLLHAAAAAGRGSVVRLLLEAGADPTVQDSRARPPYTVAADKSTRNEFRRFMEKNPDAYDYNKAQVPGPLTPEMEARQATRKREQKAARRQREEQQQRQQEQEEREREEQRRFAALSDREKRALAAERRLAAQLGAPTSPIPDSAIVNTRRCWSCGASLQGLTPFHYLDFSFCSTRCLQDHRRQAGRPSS
Chain of UniProt P53680 (P53680 whole entry, looked up): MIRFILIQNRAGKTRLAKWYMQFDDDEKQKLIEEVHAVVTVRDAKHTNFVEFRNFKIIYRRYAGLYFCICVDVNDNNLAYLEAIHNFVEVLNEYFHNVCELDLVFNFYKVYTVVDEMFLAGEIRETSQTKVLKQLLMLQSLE
Chain of UniProt P15291 (P15291 whole entry, looked up): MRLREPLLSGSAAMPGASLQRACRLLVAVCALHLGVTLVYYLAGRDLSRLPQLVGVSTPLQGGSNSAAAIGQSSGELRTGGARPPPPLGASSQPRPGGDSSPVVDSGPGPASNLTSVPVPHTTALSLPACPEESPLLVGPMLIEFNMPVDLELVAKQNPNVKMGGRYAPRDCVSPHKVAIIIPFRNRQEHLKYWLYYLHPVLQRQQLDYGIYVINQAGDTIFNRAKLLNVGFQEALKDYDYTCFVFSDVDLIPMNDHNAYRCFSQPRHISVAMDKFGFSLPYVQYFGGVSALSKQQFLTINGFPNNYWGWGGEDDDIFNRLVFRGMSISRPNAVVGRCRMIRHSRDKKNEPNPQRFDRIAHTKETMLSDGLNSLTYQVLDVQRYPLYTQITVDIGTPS
Chain of UniProt Q6P6C2 (Q6P6C2 whole entry, looked up): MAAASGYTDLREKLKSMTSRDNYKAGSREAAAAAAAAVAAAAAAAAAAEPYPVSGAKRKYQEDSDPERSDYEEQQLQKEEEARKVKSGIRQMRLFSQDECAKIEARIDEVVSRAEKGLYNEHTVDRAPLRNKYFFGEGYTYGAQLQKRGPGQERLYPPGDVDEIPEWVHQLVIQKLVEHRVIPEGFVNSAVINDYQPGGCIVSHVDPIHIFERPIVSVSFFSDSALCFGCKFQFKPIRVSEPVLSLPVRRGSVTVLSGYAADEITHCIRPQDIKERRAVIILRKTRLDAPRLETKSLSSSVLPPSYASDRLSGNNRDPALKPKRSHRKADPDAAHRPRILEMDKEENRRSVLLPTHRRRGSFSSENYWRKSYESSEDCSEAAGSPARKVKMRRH
Chain of UniProt Q9Y3D8 (Q9Y3D8 whole entry, looked up): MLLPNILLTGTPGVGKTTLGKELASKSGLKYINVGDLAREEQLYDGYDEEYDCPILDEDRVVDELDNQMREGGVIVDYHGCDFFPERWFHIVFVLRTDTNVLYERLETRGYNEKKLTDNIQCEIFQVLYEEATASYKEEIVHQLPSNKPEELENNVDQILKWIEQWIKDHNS
Chain of UniProt P56385 (P56385 whole entry, looked up): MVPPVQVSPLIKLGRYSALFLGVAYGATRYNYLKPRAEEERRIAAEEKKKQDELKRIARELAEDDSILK
Chain of UniProt O95870 (O95870 whole entry, looked up): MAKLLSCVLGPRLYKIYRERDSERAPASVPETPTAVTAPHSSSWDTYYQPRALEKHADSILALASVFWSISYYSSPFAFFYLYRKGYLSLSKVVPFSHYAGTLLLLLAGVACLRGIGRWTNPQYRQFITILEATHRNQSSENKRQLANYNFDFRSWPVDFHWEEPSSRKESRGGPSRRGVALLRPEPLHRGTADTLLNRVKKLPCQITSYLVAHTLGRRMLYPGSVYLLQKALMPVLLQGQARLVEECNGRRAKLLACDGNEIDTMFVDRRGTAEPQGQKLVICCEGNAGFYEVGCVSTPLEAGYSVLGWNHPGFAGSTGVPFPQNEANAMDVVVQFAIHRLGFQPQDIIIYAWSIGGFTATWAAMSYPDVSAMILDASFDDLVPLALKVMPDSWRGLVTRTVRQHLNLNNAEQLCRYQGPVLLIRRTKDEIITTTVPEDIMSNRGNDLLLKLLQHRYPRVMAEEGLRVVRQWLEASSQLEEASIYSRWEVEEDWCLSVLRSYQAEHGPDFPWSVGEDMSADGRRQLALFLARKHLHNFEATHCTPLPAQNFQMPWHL
Chain of UniProt Q8IUR7 (Q8IUR7 whole entry, looked up): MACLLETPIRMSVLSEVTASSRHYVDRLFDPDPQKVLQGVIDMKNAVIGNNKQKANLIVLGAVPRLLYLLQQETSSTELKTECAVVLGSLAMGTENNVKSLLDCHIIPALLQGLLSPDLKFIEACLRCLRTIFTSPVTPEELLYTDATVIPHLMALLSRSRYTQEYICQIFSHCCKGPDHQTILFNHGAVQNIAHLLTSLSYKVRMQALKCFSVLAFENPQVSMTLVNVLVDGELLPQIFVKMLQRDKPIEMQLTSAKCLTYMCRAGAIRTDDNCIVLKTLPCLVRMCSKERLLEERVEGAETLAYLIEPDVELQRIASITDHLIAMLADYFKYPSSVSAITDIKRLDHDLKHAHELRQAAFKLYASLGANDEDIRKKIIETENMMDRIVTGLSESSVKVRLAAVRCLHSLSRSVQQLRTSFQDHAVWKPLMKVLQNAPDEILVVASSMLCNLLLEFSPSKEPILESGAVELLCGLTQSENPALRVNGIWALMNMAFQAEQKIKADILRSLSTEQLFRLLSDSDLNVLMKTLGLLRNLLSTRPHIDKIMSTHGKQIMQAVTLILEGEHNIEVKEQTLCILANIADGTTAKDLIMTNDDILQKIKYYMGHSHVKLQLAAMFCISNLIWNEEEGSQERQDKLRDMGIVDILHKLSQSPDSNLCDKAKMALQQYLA
Chain of UniProt P54707 (P54707 whole entry, looked up): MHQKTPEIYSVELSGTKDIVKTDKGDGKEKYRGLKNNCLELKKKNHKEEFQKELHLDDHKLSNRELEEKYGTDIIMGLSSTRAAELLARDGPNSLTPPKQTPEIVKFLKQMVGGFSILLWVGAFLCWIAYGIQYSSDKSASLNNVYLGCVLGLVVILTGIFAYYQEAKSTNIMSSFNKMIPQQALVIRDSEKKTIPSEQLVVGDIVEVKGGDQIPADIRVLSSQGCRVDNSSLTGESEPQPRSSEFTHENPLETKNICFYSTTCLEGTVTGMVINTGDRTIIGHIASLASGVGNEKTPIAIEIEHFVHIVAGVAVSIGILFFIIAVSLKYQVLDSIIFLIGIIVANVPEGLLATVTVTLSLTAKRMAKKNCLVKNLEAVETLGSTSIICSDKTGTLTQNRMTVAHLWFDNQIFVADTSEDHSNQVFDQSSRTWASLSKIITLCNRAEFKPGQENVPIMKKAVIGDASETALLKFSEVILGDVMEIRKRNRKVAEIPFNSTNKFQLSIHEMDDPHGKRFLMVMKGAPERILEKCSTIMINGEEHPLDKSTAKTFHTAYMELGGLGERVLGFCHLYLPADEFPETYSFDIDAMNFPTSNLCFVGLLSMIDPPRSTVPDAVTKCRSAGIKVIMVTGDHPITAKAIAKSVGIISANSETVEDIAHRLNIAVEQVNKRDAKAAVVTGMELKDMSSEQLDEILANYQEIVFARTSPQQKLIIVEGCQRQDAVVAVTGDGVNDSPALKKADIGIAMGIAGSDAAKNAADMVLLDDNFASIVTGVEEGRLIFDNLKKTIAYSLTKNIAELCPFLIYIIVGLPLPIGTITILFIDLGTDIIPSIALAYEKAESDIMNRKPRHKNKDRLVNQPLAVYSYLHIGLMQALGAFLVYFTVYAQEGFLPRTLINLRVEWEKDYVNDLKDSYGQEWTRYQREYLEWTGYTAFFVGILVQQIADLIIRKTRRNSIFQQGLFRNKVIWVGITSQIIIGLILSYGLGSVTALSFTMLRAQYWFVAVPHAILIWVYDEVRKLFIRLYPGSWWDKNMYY
Chain of UniProt Q9Y6E2 (Q9Y6E2 whole entry, looked up): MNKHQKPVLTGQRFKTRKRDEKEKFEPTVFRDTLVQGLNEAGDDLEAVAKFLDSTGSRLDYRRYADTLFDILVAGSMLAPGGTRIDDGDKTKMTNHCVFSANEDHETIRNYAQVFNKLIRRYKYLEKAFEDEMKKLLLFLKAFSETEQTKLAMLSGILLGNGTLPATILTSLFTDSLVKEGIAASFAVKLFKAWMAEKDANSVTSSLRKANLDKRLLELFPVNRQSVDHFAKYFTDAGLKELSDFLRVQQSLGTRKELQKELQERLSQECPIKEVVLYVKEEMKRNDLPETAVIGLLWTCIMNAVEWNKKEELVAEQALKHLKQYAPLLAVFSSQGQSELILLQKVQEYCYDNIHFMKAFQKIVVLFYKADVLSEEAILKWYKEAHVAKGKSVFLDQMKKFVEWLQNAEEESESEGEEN

Going from ALDH18A1 (UniProt P54886) to AGPAT3 isoform 3 (UniProt Q9NRZ7), the log2 fold change falls from 0.249 to 0.004.

ANKZF1 (UniProt Q9H8Y5) and AK6 (UniProt Q9Y3D8) are within 0.2 log units of each other in log2 fold change: 0.03 for the first, 0.145 for the second.

AP2S1 (UniProt P53680) and ACADVL isoform 3 (UniProt P49748) are within 0.2 log units of each other in log2 fold change: -0.066 for the first, 0 for the second.

ATP5ME (UniProt P56385) and B4GALT1 (UniProt P15291) are within 0.2 log units of each other in log2 fold change: 0.026 for the first, -0.01 for the second.

ALKBH5 (UniProt Q6P6C2) and ATP12A isoform 2 (UniProt P54707) are within 0.2 log units of each other in log2 fold change: -0.076 for the first, -0.072 for the second.

ABHD16A (UniProt O95870) and BAP1 (UniProt Q92560) are within 0.2 log units of each other in log2 fold change: -0.02 for the first, -0.054 for the second.

Work on ARMC8 (UniProt Q8IUR7) yielded a log2 fold change of -0.031.

Compound: O=C(CCCCCCC(=O)Nc1ccccc1)NO [vorinostat]
Test: as above
How it was run: as §1

BZW2 (UniProt Q9Y6E2) and ALDH6A1 (UniProt Q02252) are within 0.2 log units of each other in log2 fold change: -0.003 for the first, 0.021 for the second.

ATAD3B (UniProt Q5T9A4) and ASNS (UniProt P08243) are within 0.2 log units of each other in log2 fold change: 0.108 for the first, 0.018 for the second.

ALG11 (UniProt Q2TAA5) and AGPAT5 (UniProt Q9NUQ2) are within 0.2 log units of each other in log2 fold change: -0.038 for the first, -0.002 for the second.

ALDH9A1 isoform 3 (UniProt P49189) and ARL2BP (UniProt Q9Y2Y0) are within 0.2 log units of each other in log2 fold change: -0.003 for the first, 0.132 for the second.

ASH2L (UniProt Q9UBL3) and ACO2 (UniProt Q99798) are within 0.2 log units of each other in log2 fold change: 0.013 for the first, 0.023 for the second.

APOB (UniProt P04114) and AMFR (UniProt Q9UKV5) are within 0.2 log units of each other in log2 fold change: -0.009 for the first, 0.055 for the second.

AKT2 (UniProt P31751) and BCAP29 isoform 2 (UniProt Q9UHQ4) are within 0.2 log units of each other in log2 fold change: 0.022 for the first, -0.064 for the second.

ADD3 (UniProt Q9UEY8) and ATP6V0A1 isoform 3 (UniProt Q93050) are within 0.2 log units of each other in log2 fold change: -0.01 for the first, 0.062 for the second.

BCCIP isoform 2 (UniProt Q9P287) and ATL2 (UniProt Q8NHH9) are within 0.2 log units of each other in log2 fold change: 0.033 for the first, 0.017 for the second.

BRIX1 (UniProt Q8TDN6) and ACBD6 (UniProt Q9BR61) are within 0.2 log units of each other in log2 fold change: 0.059 for the first, 0.086 for the second.

Going from ABCB6 (UniProt Q9NP58) to ATG4B isoform 2 (UniProt Q9Y4P1), the log2 fold change rises from 0.044 to 0.268.

ALDH18A1 (UniProt P54886) and AGPAT3 isoform 3 (UniProt Q9NRZ7) are within 0.2 log units of each other in log2 fold change: 0.194 for the first, 0.004 for the second.

ANKZF1 (UniProt Q9H8Y5) and AK6 (UniProt Q9Y3D8) are within 0.2 log units of each other in log2 fold change: 0.054 for the first, 0.074 for the second.

AP2S1 (UniProt P53680) and ACADVL isoform 3 (UniProt P49748) are within 0.2 log units of each other in log2 fold change: 0.108 for the first, -0.019 for the second.

ATP5ME (UniProt P56385) and B4GALT1 (UniProt P15291) are within 0.2 log units of each other in log2 fold change: -0.027 for the first, -0.01 for the second.

Going from ALKBH5 (UniProt Q6P6C2) to ATP12A isoform 2 (UniProt P54707), the log2 fold change falls from 0.18 to -0.035.

ABHD16A (UniProt O95870) and BAP1 (UniProt Q92560) are within 0.2 log units of each other in log2 fold change: 0.055 for the first, 0.13 for the second.

Target ARMC8 (UniProt Q8IUR7) has a log2 fold change of -0.031.

In the case of BRD4 (UniProt O60885), the log2 fold change is reported as -0.463 (active).

Compound: O=C(CCCCCCNC(=O)c1cnc(N(c2ccccc2)c2ccccc2Cl)nc1)NO [citarinostat]
Test: as above
How it was run: as §1

BZW2 (UniProt Q9Y6E2) and ALDH6A1 (UniProt Q02252) are within 0.2 log units of each other in log2 fold change: 0.044 for the first, 0.062 for the second.

ATAD3B (UniProt Q5T9A4) and ASNS (UniProt P08243) are within 0.2 log units of each other in log2 fold change: -0.016 for the first, 0.013 for the second.

ALG11 (UniProt Q2TAA5) and AGPAT5 (UniProt Q9NUQ2) are within 0.2 log units of each other in log2 fold change: 0.039 for the first, 0.045 for the second.

ALDH9A1 isoform 3 (UniProt P49189) and ARL2BP (UniProt Q9Y2Y0) are within 0.2 log units of each other in log2 fold change: 0.025 for the first, 0.006 for the second.

ASH2L (UniProt Q9UBL3) and ACO2 (UniProt Q99798) are within 0.2 log units of each other in log2 fold change: 0.044 for the first, 0.057 for the second.

APOB (UniProt P04114) and AMFR (UniProt Q9UKV5) are within 0.2 log units of each other in log2 fold change: 0.015 for the first, 0.012 for the second.

AKT2 (UniProt P31751) and BCAP29 isoform 2 (UniProt Q9UHQ4) are within 0.2 log units of each other in log2 fold change: 0.077 for the first, -0.015 for the second.

ADD3 (UniProt Q9UEY8) and ATP6V0A1 isoform 3 (UniProt Q93050) are within 0.2 log units of each other in log2 fold change: -0.015 for the first, 0.109 for the second.

BCCIP isoform 2 (UniProt Q9P287) and BRD4 (UniProt O60885) are within 0.2 log units of each other in log2 fold change: 0.021 for the first, -0.123 for the second.

ATL2 (UniProt Q8NHH9) and BRIX1 (UniProt Q8TDN6) are within 0.2 log units of each other in log2 fold change: -0.023 for the first, -0.05 for the second.

ACBD6 (UniProt Q9BR61) and ABCB6 (UniProt Q9NP58) are within 0.2 log units of each other in log2 fold change: 0.084 for the first, 0.063 for the second.

ATG4B isoform 2 (UniProt Q9Y4P1) and ALDH18A1 (UniProt P54886) are within 0.2 log units of each other in log2 fold change: 0.005 for the first, 0.031 for the second.

AGPAT3 isoform 3 (UniProt Q9NRZ7) and ANKZF1 (UniProt Q9H8Y5) are within 0.2 log units of each other in log2 fold change: 0.029 for the first, -0.006 for the second.

AK6 (UniProt Q9Y3D8) and AP2S1 (UniProt P53680) are within 0.2 log units of each other in log2 fold change: 0.103 for the first, -0.077 for the second.

ACADVL isoform 3 (UniProt P49748) and ATP5ME (UniProt P56385) are within 0.2 log units of each other in log2 fold change: 0.043 for the first, -0.007 for the second.

B4GALT1 (UniProt P15291) and ALKBH5 (UniProt Q6P6C2) are within 0.2 log units of each other in log2 fold change: 0 for the first, 0.109 for the second.

ATP12A isoform 2 (UniProt P54707) and ABHD16A (UniProt O95870) are within 0.2 log units of each other in log2 fold change: -0.033 for the first, 0.026 for the second.

BAP1 (UniProt Q92560) and ARMC8 (UniProt Q8IUR7) are within 0.2 log units of each other in log2 fold change: 0.058 for the first, 0.057 for the second.

Source: the supplement of paper PMC10849652
